ALDH1A1 block – blocks purified human ALDH1A1 activity; P00352; 220,000 compounds, 7.3% hits; Purified ALDH1A1, NADH fluorescence, propionaldehyde substrate; AID 1030; Potency, µM (highest dose often 75.3 µM), without a hit: at the highest dose activity, negative = inhibition, hits mostly inhibitors;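 note: potency is the fitted concentration of half-maximal effect; plate controls were no enzyme wells and a reference inhibitor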
Target sequence (P00352 whole entry, looked up): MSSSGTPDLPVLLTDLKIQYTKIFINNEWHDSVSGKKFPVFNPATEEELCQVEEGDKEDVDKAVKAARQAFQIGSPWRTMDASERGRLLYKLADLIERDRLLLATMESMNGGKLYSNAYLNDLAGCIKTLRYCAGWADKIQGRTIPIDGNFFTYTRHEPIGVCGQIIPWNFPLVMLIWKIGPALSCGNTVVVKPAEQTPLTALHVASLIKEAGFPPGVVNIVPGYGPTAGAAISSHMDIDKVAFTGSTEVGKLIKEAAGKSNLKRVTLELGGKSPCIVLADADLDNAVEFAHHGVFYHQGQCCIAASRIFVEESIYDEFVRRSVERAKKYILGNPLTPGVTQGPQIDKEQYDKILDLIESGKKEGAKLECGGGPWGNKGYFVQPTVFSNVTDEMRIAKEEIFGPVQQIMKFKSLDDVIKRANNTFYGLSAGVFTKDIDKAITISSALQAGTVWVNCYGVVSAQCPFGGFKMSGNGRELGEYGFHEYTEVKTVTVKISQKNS
PNC assembly inh – blocks assembly of the perinucleolar compartment; AID 2417; activity change (PNC), negative = inhibition, % at 10 µM; PC3M PTB-GFP, PNC prevalence imaging, 16 h; hits give low values; 140,000 compounds, 3.1% hits;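 active = readout at or below -70, meaning at least 70% loss of cells showing the perinucleolar compartment, a nuclear body marking cancer cells; inconclusive = readout between -30 and a set limit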;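 note: plate controls were DMSO wells for no effect and camptothecin positive control wells for full effect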
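Compounds are pinned in duplicate onto adhered PC3M cells stably expressing GFP-tagged PTB and incubated 16 h at 37 C. Cells are then fixed, nuclei stained with Hoechst, and PNC-positive cells counted.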
HPGD block – inhibitors of human 15-hydroxyprostaglandin dehydrogenase (HPGD); P15428; purified HPGD, NADH fluorescence kinetic, PGE2 substrate; Potency, µM, without a hit: top-dose activity change, negative = inhibition, hits mostly inhibitors; 150,000 compounds, 4.3% hits; AID 894; note: potency is the fitted concentration of half-maximal effect
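NADH formation kinetics: reaction with 30 uM PGE2 and 1 mM NAD+ (final), 20 nM enzyme, Tris-HCl pH 8 with Tween 20, after 15 min compound preincubation at room temperature. Fluorescence change, last versus first of five reads.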
An asterisk follows results filed as active; ? = inconclusive; / = not tested or not shown; [ ] = remark or other dose. Only some compounds are listed: those with a hit (about 11% of all), similar ones and a draw of the others. Unless noted, calls come from the whole dose curve; as a rule, active = well fitted inhibition curve with a large enough effect (not every such curve was filed as active); inconclusive = small, poorly fitted or top-dose-only effect, or another doubt; inactive = no such curve, though single readings can be large or run the other way. Unless noted, % is set by controls: 0 for no effect and ±100 for the full control effect.

SMILES | ALDH1A1 block | PNC assembly inh | HPGD block
CCn1c(N)c(C(=O)NC)sc1=S | 2.82µM* | ? | 3.55µM*
O=CN1CC2CC(C1)c1cccc(=O)n1C2 (configuration not stated) | 3.4% | / | 1.8%
COc1ccc(C2=NCc3nnc(C)n3-c3ccc(Cl)cc32)cc1Cl | ? | -10.1 | -26.4%
CP(=O)(O)C1=CCNCC1 | 6.6% | / | -13.8%
O=C(O)C(Br)Br | ? | / | -14.9%
N[C@H]1C[C@H]1c1ccccc1 | 0.6%[20.9 µM] | / | -6.2%
CC(=O)[O-].CC(=O)[O-].CC(=O)[O-].[Cr+3] | 5.8% | / | -6.9%
CCC(C)C1O[C@]2(C=CC1C)CC1CC(C/C=C(\C)[C@H](OC3CC(OC)C(O[C@H]4CC(OC)[C@@H](O)C(C)O4)C(C)O3)[C@@H](C)/C=C/C=C3\COC4C(O)C(C)=C[C@H](C(=O)O1)[C@@]34O)O2 (some centres not stated) | -1.1% | / | -8.0%
OCC(O)Cc1ccc2c(c1)OCO2 (configuration not stated) | 1.2% | / | -3.5%
COC(C)(C)C | 17.8µM* | / | -2.5%
COc1ccc(O)c(C(C)(C)C)c1 | -2.2% | / | -7.0%
CCC(=NCCC(c1ccccc1)c1ccccc1)c1c(O)[nH]c(=O)[nH]c1=O | ? | -95.9* | -12.1%
CCC(C)N1C(=O)/C(=C/c2ccc3c(c2)CCN3CCCCl)C(=O)NC1=S (configuration not stated) | 0.224µM* | ? | 25.1µM*
CCOC(=O)C1=C(C)OC(N)=C(C(=O)OCC)[C@@]12C(=O)N(CC(N)=O)c1ccccc12 | 10.6% | 43.0 | -2.3%
COC1=CC(=O)O[C@@H](/C=C\c2ccccc2)C1 | -7.5%[20.9 µM] | / | 0.7%
CN(C)CCN(C)CCc1ccc(Cl)c(Cl)c1 | -11.5% | / | -5.7%
O=C1NC(=O)C(=Cc2ccc(OCC(=O)N3CCOCC3)cc2)C(=O)N1 | 5.01µM* | -22.7 | -20.2%
CN1CC(CNC(=O)OCc2ccccc2)CC2c3cccc4c3c(cn4C)CC21 (configuration not stated) | 2.3% | / | -8.4%
CCc1ccccc1N1C(=O)NC(=O)/C(=C\c2cc(C)n(C)c2C)C1=O | -11.5% | -25.3 | -0.2%
O=C(NC1CN2CCC1CC2)c1ccc(-c2ccc([N+](=O)[O-])cc2)o1 (configuration not stated) | 0.447µM* | 26.1 | -28.9%
CCN1C[C@]2(COC)CC[C@H](OC)[C@@]34C5C[C@@H]6[C@@H](OC)C[C@@]7(OCO[C@@]7([C@@H](O)C23)[C@@H]14)C5[C@H]6OC (some centres not stated) | 1.0% | / | /
CCCCN1C(=O)/C(=C/c2ccc(N(C)C)cc2)C(=O)N(Cc2ccco2)C1=O | 0.708µM* | 32.5 | 25.1µM*
CC[C@@H]1[C@@H]2C[C@H]3[C@H]4N(C)c5ccccc5[C@@]45C[C@@H]([C@@H]2[C@@H]5O)N3[C@H]1O | -6.0%[20.9 µM] | / | 2.6%
CCCn1c(C)c(C(=O)c2ccc3ccccc3c2)c2ccccc21 | -12.9% | / | ?
C=C(C)CN1C(=O)C(O)(CC(=O)c2ccc3c(c2)OCCO3)c2ccccc21 (configuration not stated) | 11.2µM* | 19.9 | -5.4%
SMILES | ALDH1A1 block | PNC assembly inh | HPGD block
CCC(=NCCO)c1c(O)n(C2CCCCC2)c(=O)[nH]c1=O | 6.5% | 14.4 | -2.7%
CCC(C)C(=O)OC1C(O)C2C(CN3CC(C)CCC3[C@]2(C)O)C2C[C@]34O[C@@]5(O)C(OC(=O)C(C)(O)C(C)O)CCC3(C)C5C(OC(C)=O)C(OC(C)=O)C4[C@@]21O (some centres not stated) | 9.1% | / | -7.7%
Clc1ccc2c(c1)C(c1ccccc1Cl)=NCc1nnc(N3CCN(CCSc4ccccc4)CC3)n1-2 | ? | 4.1 | -9.1%
O=P(O)(O)C(Cl)(Cl)P(=O)(O)O | -9.3% | / | -7.1%
CN(C)CCCNCC(=O)Nc1ccc(Cl)cc1C(=O)c1ccccc1 | 2.82µM* | / | /
O=C(CN1CCCCC1)c1cccc(Br)c1 | 1.41µM* | -12.3 | -2.2%
CCOc1ccccc1N=C1SCCCN1C | 4.9% | 3.7 | -8.9%
Clc1ccc2c(c1)C(c1ccccc1Cl)=NCc1nnc(N3CCN(CCOc4ccccc4)CC3)n1-2 | 10µM* | 21.6 | -2.8%
CC(C)NC(=O)N1CCCC2(CCN(C(=O)Oc3ccccc3)CC2)C1 | 3.0% | / | -14.1%
N[C@@H](Cn1cc(I)c(=O)[nH]c1=O)C(=O)O | -14.3% | / | -3.8%
O=C1NC(=O)C(CCc2ccncc2)(CCc2ccncc2)C(=O)N1CCc1ccc(F)cc1 | 14.4% | / | /
C=CC(=O)OCCN(C)C | -2.5% | / | -4.2%
CC(C)(C)C(=O)CP(=O)(O)O | 2.3%[13.5 µM] | / | -2.9%
Clc1ccc(CNC2CN3CCC2CC3)cc1 (configuration not stated) | 10.0% | -80.2* | 0.6%
N[C@H](Cc1ccccc1)c1nn[nH]n1 | -9.4%[13.5 µM] | / | -0.3%
O=C(O)/C=C\c1ccc[c]([Sb])c1 | 8.2%[13.5 µM] | / | -3.9%
CCCC(C)C1(CC)C(=O)NC(=O)NC1=O (configuration not stated) | ? | / | -19.9%
Oc1cc(Cl)c(Cl)cc1Cl | -1.8% | / | 5.62µM*
ClC=CCl | -2.7% | / | -11.6%
CCC(C)c1ccc(N2C(=O)NC(=O)/C(=C/c3cccn3CCOc3ccc(C)cc3)C2=O)cc1 (configuration not stated) | 6.6% | 1.3 | -12.4%
CC(C)[C@]1(O)[C@@H](OC(=O)c2ccc[nH]2)[C@]2(O)[C@@]3(C)C[C@@]4(O)O[C@@]5([C@H](O)[C@@H](C)CC[C@]35O)[C@]2(O)[C@]41C | 3.3%[13.5 µM] | / | -7.5%
O=P(O)(O)c1ccccc1 (tested in a mixture with another compound) | 10.6%[13.5 µM] | / | -7.4%
CC(C)c1cc2c(c(O)c1O)[C@@]1(C(=O)O)CCCC(C)(C)[C@@H]1CC2 | 14.1µM* | / | 15.8µM*
CCN(CC)CCNCC(=O)Nc1ccc(Cl)cc1C(=O)c1ccccc1 | ? | 36.2 | -2.5%
CNS(=O)(=O)c1ccc(N=Cc2c(O)n(-c3ccccc3)c(=O)[nH]c2=O)cc1 | -7.4% | / | /
SMILES | ALDH1A1 block | PNC assembly inh | HPGD block
CC(N)c1cccc(Cl)c1Cl (configuration not stated) | ? | / | -4.8%
CS/C(N)=C(C#N)/C(C#N)=C(\N)SC | 7.08µM* | / | ?
COc1ccc(OC)c(N2C(=O)NC(=O)/C(=C\c3ccc([N+](=O)[O-])s3)C2=O)c1 | 25.1µM* | / | /
CC(=O)c1ccc(OC(=O)N(C)c2ccccc2)cc1 | -5.3% | / | /
CCc1ccc(CCN2CCCCC2)nc1 | -4.2%[13.5 µM] | / | -5.7%
CC(=O)Nc1ccccc1OC(=O)N(C)C | -2.5% | -5.3 | -10.2%
CC1CN=C(Nc2ccccc2)S1 (configuration not stated) | -8.7% | -7.6 | 8.91µM*
CC(=O)C1C(=O)NC23CCCCC2C1c1ccccc1O3 (configuration not stated) | -5.7% | 24.1 | -10.2%
COC[C@H]([C@@H](O)[C@@H](O)C(=O)NCC[C@@H](C)c1nc(/C=C/C[C@H]2OC3(C[C@H](O)[C@H]2C)OC([C@@H](C[C@@H](O)[C@@H](C)[C@@H](O)[C@@H](C)/C=C(C)/C(C)=C/C=C/C(C)=C\C#N)OC)[C@@H](OP(=O)(O)O)C3(C)C)co1)N(C)C (some centres not stated) | -6.2% | / | /
O=C1C(Cl)=C(Cl)C(=O)C(Cl)=C1Cl | 0.398µM* | / | 0.891µM*
COC(=O)C1=CO[C@@H](C)[C@@H]2CN3CC[C@]4(C(=O)Nc5c4ccc(OC)c5OC)[C@H]3C[C@H]12 | -3.3% | / | -9.7%
Cn1c(=O)c2c(nc(N/N=C/c3c(O)n(-c4ccccc4)c(=S)[nH]c3=O)n2C)n(C)c1=O | 8.91µM* | 16.4 | -21.7%
